RGS16-Gao – modulates binding between human RGS16 and Galphao | O15492+P09471 | bead-based flow cytometry RGS16-Galphao binding, fluorescence; actives lie on both sides | binding response (% of control), % at 10 µM | 0.38% of 220,000 active; call rule not given here;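 also: Galphao activated by GDP with aluminum fluoride before binding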
Target sequence (O15492 whole entry, looked up): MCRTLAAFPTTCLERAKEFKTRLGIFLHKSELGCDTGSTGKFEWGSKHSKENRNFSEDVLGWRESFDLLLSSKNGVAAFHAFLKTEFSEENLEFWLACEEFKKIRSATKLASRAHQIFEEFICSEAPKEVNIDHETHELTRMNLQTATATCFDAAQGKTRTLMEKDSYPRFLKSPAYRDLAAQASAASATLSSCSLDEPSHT
Target sequence (P09471 whole entry, looked up): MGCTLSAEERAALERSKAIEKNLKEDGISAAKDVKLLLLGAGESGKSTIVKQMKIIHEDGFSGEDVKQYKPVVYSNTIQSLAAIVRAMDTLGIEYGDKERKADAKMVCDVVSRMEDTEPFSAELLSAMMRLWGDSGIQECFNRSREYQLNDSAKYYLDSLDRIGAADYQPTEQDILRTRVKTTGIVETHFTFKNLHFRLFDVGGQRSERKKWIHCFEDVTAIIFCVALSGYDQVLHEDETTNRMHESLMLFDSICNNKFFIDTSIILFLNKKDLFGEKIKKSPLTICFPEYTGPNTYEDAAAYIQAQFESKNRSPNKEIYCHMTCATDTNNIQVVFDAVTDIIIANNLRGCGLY
Avidin fluor – avidin bead compound fluorescence profile; Avidin beads, compound fluorescence 488/530 nm, flow cytometry; hits give high values; fluorescence (KMESF) at 10 µM; 0.38% of 220,000 active; AID 1775; in the data active = fluorescence above about 47
RGS8-Gao – regulators of human RGS8-Galphao interaction; response (percent of control binding), % at 10 µM; multiplexed bead flow cytometry, RGS8-Galphao binding; actives lie on both sides; P09471; 0.34% of 220,000 active; in the data active = response below about 60% or above about 140%; inactive = in between;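 also: Galphao activated as the GDP aluminium fluoride complex binding bead-coupled RGS8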
Target sequence (P09471 whole entry, looked up): as above
RGS7-Gao reg – modulates binding of RGS7 to human Galphao; P09471; Multiplexed bead flow cytometry; actives lie on both sides; binding response (% of control), % at 10 µM; 0.35% of 220,000 active; in the data active = binding response below about 49% or above about 150%; inconclusive = no clear call, values can overlap the other calls; inactive = in between;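 also: fluorescent Galphao held in activated GDP-AlF4 state binding bead-coupled RGS7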
RGS4-Gao reg – modulates binding of RGS4 to human Galphao | P09471 | Multiplexed bead flow cytometry; actives lie on both sides | binding response (% of control), % at 10 µM | 0.33% of 220,000 active | AID 1415; in the data active = binding response below about 49% or above about 150%; inactive = in between;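 also: fluorescent Galphao activated with aluminum fluoride binding bead-coupled RGS4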
GSH bead fluor – GSH bead compound fluorescence profile | GSH beads flow cytometry, compound fluorescence 488/530 nm; hits give high values | fluorescence (KMESF) at 10 µM | 0.25% of 190,000 active | AID 1776; in the data active = fluorescence above about 89;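 also: glutathione beads carrying GST-tagged Bcl family fusion proteins plus one bare bead set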
Hits are given with their value; . = inactive; ? = inconclusive; / = not tested or not shown. A selection: hits, their analogues and other compounds. The true share with any hit is near 1.2%.

SMILES	RGS16-Gao	Avidin fluor	RGS8-Gao	RGS7-Gao reg	RGS4-Gao reg	GSH bead fluor
CCc1nnc(NC(=O)CN2CCN(c3nc(-c4ccccc4)cs3)CC2)s1	.	47	.	.	.	.
O=C(NCCN1CCN(Cc2ccccc2)CC1)C1c2ccccc2C(=O)N2CCc3ccccc3C12 (stereo unspecified)	.	112	.	.	.	.
CCOc1ccc2nc(NCCNC(=O)C(C)C)c(C)cc2c1	.	61	.	.	.	.
Cc1cc2occ(CC(=O)O)c2cc1C	.	.	.	.	.	234
Cc1cc2nc3n(c2cc1C)CC1CC(C(=O)NCc2cccc(C(F)(F)F)c2)N(C)C31 (stereo unspecified)	.	.	.	?	.	/
CCOc1ccc(Cl)cc1S(=O)(=O)n1cnc2ccccc21	.	.	.	.	.	.
Cn1c(Cc2ccccc2)nnc1SCC(=O)Nc1ccc2c(c1)OCCO2	.	.	.	.	.	255
COCC(=O)N(C)C1(c2nnnn2CCOC(=O)Nc2ccc(Cl)cc2)CCCCC1	.	.	.	?	.	.
CC(C)=CCC(C)(C)C1OCCN1C(=O)Nc1ccccc1 (stereo unspecified)	.	.	.	.	.	258
COc1ccc(N=C2S/C(=C\c3ccc(N4CCOCC4)o3)C(=O)N2CCc2c[nH]c3ccccc23)cc1	.	.	.	.	.	113
COc1ccc(/C=N/OCC(=O)NC(c2ccccc2)c2ccccc2)cc1OC	.	.	.	.	.	.
O=C(NCCSc1ccccc1)c1ccc(Br)cc1	.	.	.	.	.	.
CCOc1ccc(CC(=O)NNC(=O)NC2CCCCC2)cc1	.	.	.	.	.	.
CC1CCCN(CCCCOc2cccc(Br)c2)C1 (stereo unspecified)	.	.	.	.	.	.
Cc1cnc(C(=O)OCc2ccc(COC(=O)c3cnc(C)cn3)cc2)cn1	.	69	.	?	.	.
N#CCCSCc1ccc(C(=O)O)o1	.	.	.	.	.	.
CCC(NC(=O)CCl)c1ccc(C)cc1 (stereo unspecified)	.	.	.	.	.	.
COc1ccc(S(=O)(=O)Nc2nncs2)cc1	.	49	.	.	.	.
O=C(CSc1nc(O)cc(=O)n1C1CCCC1)Nc1cccc(Cl)c1Cl	.	.	.	.	.	.
Cc1cc(C)n(C(=O)c2c([N+](=O)[O-])c(C)nn2C)n1	.	.	.	.	.	150
Cc1cccc(C)c1NC(=O)CSc1nc(-c2ccco2)cc(C(F)(F)F)n1	.	67	.	.	.	.
CC(=O)Nc1ccc(S(=O)(=O)N2CCN(c3ccccn3)CC2)cc1	.	65	.	.	.	.
Cc1cc(Nc2ccccc2)c2c([N+](=O)[O-])ccc(C)c2n1	.	.	.	.	.	.
Cc1ccc2nc3c(cc2c1)c(NC(=O)c1ccccn1)nn3CC(C)C	.	62	.	.	.	.
Cc1ccsc1C(=O)OCC(=O)NCc1ccc2c(c1)OCO2	.	.	.	.	.	261
SMILES	RGS16-Gao	Avidin fluor	RGS8-Gao	RGS7-Gao reg	RGS4-Gao reg	GSH bead fluor
COc1cc2[nH]c(=O)n(CCCCCC(=O)NCCc3c[nH]c4ccccc34)c(=O)c2cc1OC	.	49	.	.	.	.
CC(=O)Nc1ccc(C(=O)OCC(=O)NC2CCCCCCC2)cc1	.	.	.	.	.	.
O=C(Cn1cnc2ccccc2c1=O)N1CCc2ccccc2C1	.	.	.	.	.	.
Nc1c(C(=O)NCc2ccco2)sc2nc(N3CCOCC3)c3c(c12)CCCC3	.	62	.	.	.	.
CCOC(=O)Cc1csc(NC(=O)c2cc3c(s2)CCCC3)n1	.	.	.	.	.	.
O=C(Nc1ccccc1-c1ccccc1)C(c1ccccc1)c1ccccc1	.	.	.	.	.	.
Cc1nnc(NC2=NCCC2)o1	.	95	.	.	.	.
N#C/C(=C\c1ccc(N2CCCCC2)o1)C(=O)Nc1cccc(Br)c1	.	60	.	.	.	.
NS(=O)(=O)c1cc(C(=O)OCC(=O)NC2CC2)ccc1Cl	.	.	.	.	.	.
CCOc1ccc(/C(O)=C2\C(=O)C(=O)N(c3cc(C)on3)C2c2ccccc2OC)cc1 (stereo unspecified)	.	76	.	.	.	.
COc1ccc(NC(=O)CCC(=O)OC(C(=O)c2ccccc2)c2ccccc2)cc1 (stereo unspecified)	.	55	.	.	.	.
Cc1ccc(C(=O)NC2c3ccccc3-c3ccccc32)cc1	.	60	.	.	.	.
O=C(CN1CCOCC1)Nc1ccccc1Sc1ccc(Cl)cc1	.	.	.	.	.	.
COC(=O)C1=C(C)NC(=S)N(C(C)=O)C1c1ccc(OC)c(OC)c1 (stereo unspecified)	.	.	.	.	.	.
Cc1c(C(=O)OC2CCCCC2)[nH]c2c1C(=O)CC(C)(C)C2	.	48	.	.	.	.
Cc1cc2oc(=O)cc(Cn3ccnc3)c2cc1C	.	.	.	.	.	273
CCc1cc2cc(C)ccc2nc1SCC(=O)N1CCN(C(=O)c2ccco2)CC1	.	.	.	.	.	254
CCOc1ccc2nc(SCC(=O)c3ccccc3)sc2c1	.	.	.	.	.	263
CCOC(=O)C1CCCN(C2CC(=O)N(c3ccccc3)C2=O)C1 (stereo unspecified)	.	.	.	.	.	.
O=C(OCc1ccc(Cl)c(Cl)c1)c1cnccn1	.	.	.	.	.	270
COc1ccc(C2NC(=S)N3C(c4ccc(OC)cc4)NC(=S)N23)cc1 (stereo unspecified)	.	.	.	.	.	266
C/C(=N\Nc1nc(C)c(C)s1)c1ccc([N+](=O)[O-])cc1	.	.	.	.	.	.
N#C/C(C(=O)c1ccccc1)=C1/CCCN1	.	48	.	.	.	.
COc1ccccc1-c1nn2c(-c3ccco3)nnc2s1	.	.	.	.	.	.
NC(=O)CSc1nnc(-c2ccncc2)n1-c1ccc(Cl)cc1	.	.	.	.	.	.
SMILES	RGS16-Gao	Avidin fluor	RGS8-Gao	RGS7-Gao reg	RGS4-Gao reg	GSH bead fluor
CCCC(=O)Nc1ccc(C(=O)NCc2ccccc2Cl)cc1	.	.	.	.	.	137
Cc1sc2ncnc(Nc3ccccc3)c2c1C	.	92	.	.	.	.
Cc1cccc(C)c1-n1cccc1/C=C1/C(=N)N2C(=NC1=O)SN=C2S(C)(=O)=O	.	.	.	.	.	.
CCn1c(SCC(=O)N2CCN(c3ccccc3)CC2)nnc1-c1ccncc1	.	.	.	.	.	148
O=C(NCCc1ccccc1)C1CCC(CNc2nc(=S)[nH]c3ccccc23)CC1 (stereo unspecified)	.	.	.	.	.	.
Nc1c(S(=O)(=O)c2cccs2)c2nc3ccccc3nc2n1/N=C/c1cccc(O)c1	.	57	.	.	.	.
COc1ccccc1-c1nn2c(=O)cc(C)nc2s1	.	.	.	.	.	254
